# Compound activity: PubChem, several laboratories
# Shown are actives, neighbours in structure and some others; about 4.6% of the full set was active somewhere.
# SKKanGAS inh – S. pyogenes SKKanGAS growth inhibitors in kanamycin, primary screen, streptokinase expression inhibitor project, SKKanGAS strain, BacTiter-Glo luminescence; inhibition, % at 7.5 µM; AID 1662, 2009; actives 1.3% (n = 300,000); 6 h;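 active = mean replicate score, as percent of positive control median, at least 50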;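 also: strain carries kanamycin resistance gene driven by streptokinase promoter and grows in 40 µg/ml kanamycin; loss of luminescence reflects streptokinase promoter inhibition or plain growth inhibition; 0% = median of DMSO wells and 100% = positive control at its reference dose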
# V-ATPase pH – regulators of yeast V-ATPase proton pumping, primary screen, pHLuorin cytosolic pH fluorescence; S. cerevisiae; response, % at 10 µM; actives 0.37% (n = 350,000); AID 504577, 2011; in the data active = response mostly above about 7.3%, no sharp cut-off; inactive = mostly below about 5.4%; also: actives read high
# tim23-1 inh – growth inhibitors of tim23-1 mutant yeast, primary screen, luminescence, uHTS. AID 463212, 2010. S. cerevisiae tim23-1 growth, BacTiter-Glo luminescence, 24 h. inhibition, % at 20 µM. actives 1.3% (n = 330,000);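 active = growth inhibition of the mutant yeast at or above 50%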;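 also: temperature-sensitive mutant grown at 25 °C; plate controls were DMSO-treated mutant yeast for no effect and medium wells lacking yeast for full effect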
# tim10-1 inh – growth inhibitors of tim10-1 mutant yeast, primary screen, luminescence, uHTS; S. cerevisiae tim10-1 ts strain growth, BacTiter-Glo, 24 h; inhibition, % at 20 µM; actives 2.2% (n = 330,000); AID 463190, 2010;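 active = inhibition of at least 40%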;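 also: mutant grown at 25 °C; 0% = DMSO wells with yeast and 100% = wells holding no yeast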
# PfHsp90 set2 – growth inhibition of PfHsp90-expressing yeast, primary screen, antimalarial PfHsp90 inhibitor project, S. cerevisiae, BacTiter-Glo luminescence, single point, set 2; BacTiter-Glo ATP, 48 h; yeast lacking PDR1 and PDR3 efflux regulators; inhibition, % at 9.4 µM; actives 0.32% (n = 310,000);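 active = every replicate shows inhibition above about 80%, whatever the replicate mean, limit read from the data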;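 also: 0% = DMSO neutral controls and 100% = 20 µM radicicol positive controls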
# TIM10 inh – growth inhibitors of isogenic TIM10 control yeast, primary screen, counter-screen for tim10-1 yeast inhibitor project, luminescence, uHTS. S. cerevisiae TIM10 strain growth, BacTiter-Glo luminescence, 24 h. inhibition, % at 10 µM. actives 1.4% (n = 330,000);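 active = inhibition of 40% or more at the single tested concentration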;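 also: wild-type TIM10 isogenic control strain grown at permissive 25 °C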
# tim10-1 confirm – growth inhibitors of tim10-1 mutant yeast, confirmation, single concentration, luminescence, S. cerevisiae; shares compounds with tim10-1 inh; S. cerevisiae tim10-1 ts strain growth, BacTiter-Glo, 24 h; inhibition, % at 20 µM; actives 56% (n = 7,400);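 active = inhibition of yeast growth at or above a set limit in either of two repeat tests at 20 µM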;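 also: tim10-1 mutant grown at permissive 25 °C to find synthetic lethal compounds; 0% = DMSO yeast wells and 100% = medium wells without yeast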
# Active calls of the source: *; · = no result given.
SMILES,SKKanGAS inh,V-ATPase pH,tim23-1 inh,tim10-1 inh,PfHsp90 set2,TIM10 inh,tim10-1 confirm
CN1CC(c2ccccc2)C2(SC(=S)N(Cc3ccco3)C2=O)C12C(=O)Nc1ccccc12 (stereo not drawn),13,-2,19,44*,·,13,16
O=C(CSc1ncnc2sc3c(c12)CCCCC3)NCc1ccco1,8,-6,40,47*,3,27,34*
CCOC(=O)c1ccc2nc(NC(=O)c3ccco3)sc2c1,37,2,41,41*,10,40,26
CC(C)(C)NC(=O)C(c1ccncc1)N(Cc1ccco1)C(=O)c1ccc(-c2ccccc2)[nH]1 (stereo not drawn),-4,-2,35,52*,·,25,42*
CC(NC(=O)c1ccc2c(c1)OCO2)C(c1cccs1)N1CCN(c2ccccc2)CC1 (stereo not drawn),5,-2,30,7,-15,7,·
S=C(NCCc1ccccc1)NC1CCC(NC(=S)NCCc2ccccc2)CC1 (stereo not drawn),-5,-2,-8,6,-11,-6,·
Cc1cccc(C(=O)O/N=C(/c2ccccc2)c2ccncc2)c1,-3,2,37,41*,·,31,42*
CN(C)C1CCCCC=CC(=O)NC1 (stereo not drawn),·,-2,·,·,·,·,·
C(=N\N1CCOCC1)/c1cn(-c2ccccc2)nc1-c1ccccc1,-16,-1,50,49*,13,8,40*
O=C(N/N=C/c1ccc[nH]1)c1cc(-c2ccc(Cl)cc2)nc2ccccc12,34,-4,37,56*,-7,35,51*
Cc1cc(C(=O)Nc2ccc(Cl)c(S(=O)(=O)N3CCOCC3)c2)c2ccccc2n1,·,0,25,19,1,8,·
CNS(=O)(=O)c1cccc(C(=O)OC2CCCCC2=O)c1 (stereo not drawn),-2,2,17,-13,14,-11,·
CN(CC(=O)Nc1ccccc1Cl)CC(=O)Nc1sc2c(c1C(N)=O)CCC2,14,-3,24,17,-4,13,·
COc1cc(C(=O)NCC2CCCO2)ccc1OCc1ccc(Cl)cc1Cl (stereo not drawn),3,6,33,43*,-18,18,30*
COc1ccc(-c2cc(C(F)(F)F)nc(N3CCN(Cc4ccccc4)CC3)n2)cc1OC,40,-4,23,46*,1,21,23
O=[N+]([O-])c1cc(F)cc(F)c1Nc1cc(F)cc(F)c1,·,-1,·,·,-8,·,·
CCCn1nc(NS(C)(=O)=O)c2cc3cccc(C)c3nc21,-2,-2,34,42*,·,27,35*
O=C(NC1CCCC1)C(c1ccc(F)cc1)N(Cc1ccc(F)cc1)C(=O)CCl (stereo not drawn),-7,-5,41,57*,9,36,33*
COc1cccc(-c2nn(C)c3sc(C(=O)N4CCOCC4)cc23)c1,-8,-2,15,24,18,3,·
CCc1c(C)sc(NC(=O)Cc2ccccc2C)c1C(=O)N1CCOCC1,-3,0,14,12,-12,3,·
Cc1nn(Cc2c(Cl)cccc2Cl)c(C)c1NC(=O)c1sc2ccccc2c1Cl,-3,6,-14,15,-34,6,·
Clc1ccc2ncc(-c3nnnn3-c3ccccc3)c(-c3ccccc3)c2c1,2,3,48,44*,-37,30,36*
CC1CN(c2nc3c(c(=O)n(Cc4ccc(Cl)cc4)c(=O)n3C)n2C)CC(C)O1 (stereo not drawn),-11,-2,19,44*,4,38,26
COc1ccc(N=Nc2ccc3ccccc3c2)c(O)c1,10,5,6,15,-13,10,·
S=C(NCc1ccc(Cl)cc1Cl)NC1CCCCC1,23,3,37,42*,-27,-5,17
SMILES,SKKanGAS inh,V-ATPase pH,tim23-1 inh,tim10-1 inh,PfHsp90 set2,TIM10 inh,tim10-1 confirm
Cc1cc2[nH]c(=O)c(=O)[nH]c2cc1S(=O)(=O)Nc1cccc(Cl)c1,3,-19,-8,-3,1,-1,·
COc1ccc(C(=O)NNC(=O)c2ccc(C(C)(C)C)cc2)cc1,-5,1,2,-3,-11,-6,·
Cc1ccc(S(=O)(=O)N2CCC[C@H]2C(=O)OC(C)C(=O)Nc2ncc(Cl)cc2Cl)cc1 (stereo partly drawn),-3,0,6,41*,3,14,22
CC(=O)c1cccc(NC(=O)/C=C/c2ccc(S(=O)(=O)N3CCOCC3)cc2)c1,·,-7,12,11,-6,2,·
COc1ccc(CCNC(=O)c2cc([N+](=O)[O-])cc([N+](=O)[O-])c2)cc1OC,8,-3,·,·,-15,·,·
COc1ccc(CCNC(=O)c2cc(-c3ccncc3)nc3ccc(S(=O)(=O)N4CCOCC4)cc23)cc1OC,1,8,-3,6,2,32,·
CC(=O)N1N=C(c2cccc(Cl)c2)OC1c1cccc([N+](=O)[O-])c1 (stereo not drawn),5,4,29,29,33,23,·
COc1ccc(S(=O)(=O)N(C(=O)c2ccncc2)c2ccc(OC(=O)c3ccncc3)cc2)cc1,-17,0,-2,-8,91*,-56,·
CCOC(=O)N1C(=O)[C@@](c2ccc(Cl)cc2)(C(C)C)N1C(=O)OCC,3,2,-16,44*,-16,-10,45*
CCOC(=O)C1(Cc2ccc(OC)cc2)CCN(C(=O)c2cc3ccccc3[nH]2)CC1,15,2,27,41*,15,24,29
CCOC(=O)Cc1cc(-c2ccc(O)cc2)nc2ccc3ccccc3c12,14,0,22,42*,-20,19,24
O=C(Nc1ccc(Cl)cc1)C1CCCN(c2ncnc3c2nc2n3CCCCC2)C1 (stereo not drawn),15,-3,41,53*,-13,4,12
Cc1ccccc1OCc1nc2ccccc2c(=O)n1N,-10,-3,15,-4,-37,2,·
CCCOc1ccc(C(=O)NNC(=S)NC(=O)c2cc(-c3ccc(Cl)cc3)nc3ccccc23)cc1,99*,-1,22,46*,-118,20,36*
c1csc(-c2nc3ccccn3c2NC2CCCCC2)c1,1,-6,27,48*,3,31,33*
CCN(C(=O)COC(=O)/C(C#N)=C/c1ccc(OC)cc1)C1CCS(=O)(=O)C1 (stereo not drawn),-2,1,4,-2,10,2,·
COc1ccc(S(=O)(=O)N2CCc3ccccc32)cc1C(=O)N1CCOCC1,17,-4,8,9,5,9,·
Cc1ccc(C)c(N2CCN(C(=O)c3cc4ccccn4n3)CC2)c1,0,1,46,41*,-4,20,35*
